Most compounds without a hit are left out; they make up all but 3.5% or so of the library.
FBW7 activator: FBW7 E3 ligase activators, primary screen, biochemical, AlphaScreen, human. F-box/WD repeat-containing protein 7 (Homo sapiens), Q969H0. AlphaScreen FBW7–phospho-cyclin E peptide binding, activator screen. normalized activity (activation), % at 26.1 µM. 650,000 tested, 0.13% active. AID 1259310, 2017; in the data active means normalized activity above about 1.9%;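 further: purified mutant Fbw7 with reduced substrate affinity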
TEAD-YAP block: TEAD-YAP interaction inhibition, primary screen, TEAD-YAP interaction inhibitor project, luminescence, HEK-TIYL cells | 640,000 tested, 1.4% active | TEAD-Gal4/YAP UAS-luciferase luminescence | inhibition, % at 9.12 µM; in the data active means inhibition above about 32%
MITF primary: MITF inhibitors, primary screen, biochemical, AlphaScreen, human | Microphthalmia-associated transcription factor (Homo sapiens), O75030 | AlphaScreen MITF homodimerization, bead proximity signal | inhibition, % at 2.6 µM | 650,000 tested, 0.91% active; in the data active means inhibition above about 50%
Target sequence (O75030 whole entry, looked up): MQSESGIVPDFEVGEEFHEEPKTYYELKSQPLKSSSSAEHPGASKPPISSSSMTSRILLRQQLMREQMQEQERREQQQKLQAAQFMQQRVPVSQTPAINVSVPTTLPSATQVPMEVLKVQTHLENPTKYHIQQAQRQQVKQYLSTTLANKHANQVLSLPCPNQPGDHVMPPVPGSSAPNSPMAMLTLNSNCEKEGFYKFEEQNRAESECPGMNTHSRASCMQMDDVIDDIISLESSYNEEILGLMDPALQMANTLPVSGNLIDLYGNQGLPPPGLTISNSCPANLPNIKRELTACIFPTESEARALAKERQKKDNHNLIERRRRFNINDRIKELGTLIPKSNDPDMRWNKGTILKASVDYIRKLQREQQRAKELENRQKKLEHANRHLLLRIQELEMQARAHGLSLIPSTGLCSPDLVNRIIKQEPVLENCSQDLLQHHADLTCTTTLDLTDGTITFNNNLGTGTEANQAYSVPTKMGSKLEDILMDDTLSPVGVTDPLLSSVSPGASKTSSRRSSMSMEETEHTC
GPR151 activ: activators of human GPR151, primary screen, cell-based, PathHunter beta-arrestin, luminescence; 650,000 tested, 1% active; activation, % at 11.2 µM; PathHunter beta-arrestin GPR151 cells; in the data active means activation above about 4.9%
GPR151 conf act: GPR151 activators, triplicate retest, confirmation, cell-based, PathHunter beta-arrestin, luminescence | shares compounds with GPR151 activ | GPR151 PathHunter beta-arrestin cells, 90 min; % of EA-reagent control over plate median | activation, % at 11.2 µM | 6,700 tested, under 10 active;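 active means mean percent activation across replicates above the confirmation screen cutoff of 4.91%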
GPR119 ag: GPR119 activators in beta-arrestin cells, counter-screen for GPR151 activator project, cell-based, PathHunter beta-arrestin, luminescence, triplicate; 90 min; 0 = compound-well median, 100 = enzyme-acceptor control; shares compounds with GPR151 activ; activation, % at 11.2 µM; 6,700 tested, 0.3% active;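 active means mean percent activation in the counterscreen above 29.09%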;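 further: counterscreen on off-target GPR119 to flag nonselective hits from the GPR151 activator screen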
A number is an active result; - = inactive; . = no result shown; ! = not active in a repeat.

SMILES	FBW7 activator	TEAD-YAP block	MITF primary	GPR151 activ	GPR151 conf act	GPR119 ag
COC(=O)c1ccc(Nc2nnc(-c3ccc(C)c(S(N)(=O)=O)c3)c3ccccc23)cc1	-	-	-	-	.	.
CCn1ccnc1CN1CCN(Cc2ccc(C)cc2)C(CCO)C1 (centres undefined)	-	-	-	-	.	.
Cc1ccc(S(=O)(=O)Nc2cc(C(=O)N3CCOCC3)ccc2N2CCCCC2)cc1	-	-	-	-	.	.
CCCCCCC(=O)Oc1ccc(-c2cnc3ccccc3n2)cc1	-	-	-	-	.	.
Cc1nc2nc(C(F)(F)F)[nH]n2c(=O)c1Cc1ccccc1	-	-	-	8.1	-	-
COC(=O)c1ccccc1NC(=O)C(C)C	-	-	-	5.3	-	-
CCc1cc2c(=O)c(-c3ccc4c(c3)OCCO4)coc2cc1OC(C)C(=O)OC (centres undefined)	-	-	-	6.8	-	-
Cc1nc2cc(C(=O)N3CCCC(N4CCOCC4)C3)ccc2n1-c1ccccc1 (centres undefined)	-	-	-	11	-	-
O=S(=O)(c1cccs1)N1CCC(CO)(Cc2ccccc2C(F)(F)F)CC1	-	-	-	-	.	.
CCC(C)NCCOCCOc1ccccc1 (centres undefined)	-	-	-	-	.	.
CCC(C)NC(=O)C1=CC(c2cccc(OC)c2)=NS(=O)(=O)N1C (centres undefined)	-	-	-	5.2	-	-
O=C(Cc1csc(-n2cccc2)n1)N1CCN(c2ccccn2)CC1	-	-	-	5.5	-	-
O=C1c2cccc3cccc(c23)N1Cc1c(O)ccc2ccccc12	-	-	-	5.5	-	-
COc1ccc(NC(=O)CCNc2c(N3CCCC3)c(=O)c2=O)cc1	-	-	-	6.1	-	-
CC(=O)Oc1ccc(/C=c2/sc3nc(=O)c(Cc4ccc(F)cc4)nn3c2=O)cc1	-	-	-	-	.	.
O=c1[nH]nc(Cc2ccccc2)c2ccccc12	-	-	-	-	.	.
CO/C(=N\S(=O)(=O)c1ccc(Cl)cc1)c1ccccc1	-	-	-	5.9	-	-
COc1ccc(S(=O)(=O)NCCc2ccccc2)cc1C	-	-	-	-	.	.
O=C(Nc1ccc2ccccc2c1)c1scc2c1CCCC2	-	-	-	-	.	.
COc1ccccc1Cn1c(=O)c2cccnc2n(CC(=O)Nc2ccccc2)c1=O	-	-	-	7.0	-	-
CC1CN(C(=O)c2ccccc2C(F)(F)F)CC(C)O1 (centres undefined)	-	-	-	8.0	-	-
CNCCCC1c2ccccc2C=Cc2ccccc21	-	-	-	10.5!	-	-
COc1ccc(/C=C2\C=C(c3ccccc3)N(c3ccc(C(C)(C)C)cc3)C2=O)cc1Br	-	-	-	-	.	.
O=C(CN1CC(=O)Oc2ccccc21)NCC1CCCO1 (centres undefined)	-	-	-	13.2	-	-
CCC(C(=O)O)n1c(O)c(/C=C2\C=Nc3ccccc32)sc1=S (centres undefined)	-	-	-	9.1	-	-
SMILES	FBW7 activator	TEAD-YAP block	MITF primary	GPR151 activ	GPR151 conf act	GPR119 ag
Cc1cccc(-c2nc(CS(=O)CC(=O)N3CCCC3)c(C)o2)c1 (centres undefined)	-	-	-	8.2	-	-
O=C(NNC1CC(=O)N(Cc2ccccc2)C1=O)c1ccc(F)cc1 (centres undefined)	-	-	-	-	.	.
O=C(COC(=O)c1ccccc1)c1ccc2ccccc2c1	-	-	-	5.4	-	-
C/C(=N\NC(=O)CNC(=O)C1COc2ccccc2O1)c1ccccc1 (centres undefined)	-	-	-	-	.	.
O=C(Nc1ccncc1)c1cc(Cl)ccc1Cl	-	-	-	-	.	.
Nc1nonc1-n1nnc(C(=O)N/N=C/c2ccco2)c1CN1CCc2ccccc21	-	-	-	11	-	-
O=C(Nc1cc(C(F)(F)F)ccc1F)C1CCCC1	-	-	-	12.7	-	-
O=C(NCc1ccccc1)c1ccc2ccccc2c1	-	-	-	-	.	.
NC(=O)c1c(NC(=O)CCSc2ccc(F)cc2)sc2c1CCCC2	-	-	-	7.1	-	-
C[C@@H](O)[C@@H]1NC(=O)[C@H]2CN(C(=O)c3ccc(C(F)(F)F)cc3)CCN2C1=O	-	-	-	-	.	.
Cc1ncc(CO)c(/C=N/NC(=O)c2ccccc2O)c1O	-	-	-	-	.	.
Cc1cc(SCc2ccccc2)n2ncnc2n1	-	-	-	-	.	.
C=Cc1ccc(Cn2c(C(=O)OC)c(NC(C)=O)c3c(C)c(C)sc32)cc1	-	-	-	5.4	-	-
N#Cc1ccccc1CN1CCC(Oc2cccc(-c3cccnc3)c2)CC1	-	-	-	5.2	-	-
O=S(=O)(c1cccc(-c2nnc(SCCOc3ccccc3)o2)c1)N1CCOCC1	-	-	-	6.5	-	-
CC(c1ccc([N+](=O)[O-])cc1)c1nc(-c2ccncc2)no1 (centres undefined)	-	-	-	-	.	.
Clc1ccc(Cn2ncc3c(N4CCCC4)ncnc32)cc1	-	-	-	8.4	-	-
COc1ccc(C2NC(=O)C(O)=C2C(=O)c2ccco2)cc1OC (centres undefined)	-	-	-	-	.	.
CCN(CC)c1nc(Nc2ccc(N3CCOCC3)cc2)nc(Nc2cc(OC)c(OC)c(OC)c2)n1	-	-	-	9.3!	-	-
O=[N+]([O-])c1ccc(S(=O)(=O)Nc2cccc3ccccc23)cc1	-	-	-	-	.	.
Cc1cc(N(CC(=O)NC2CCCCC2)S(C)(=O)=O)ccc1Br	-	-	-	8.1	-	-
COc1cccc(C(=O)Oc2ccccc2CN(C2=NS(=O)(=O)c3ccccc32)c2ccc(C)cc2)c1	-	-	-	-	.	.
O=C1OC(c2ccccc2Br)=N/C1=C\c1ccc(I)cc1	-	-	-	5.3	-	-
CC(C)[C@@H](Cn1nc(-c2ccc(F)c(F)c2)ccc1=O)NC(=O)c1ccc(=O)[nH]n1	-	-	-	9.0	-	-
O=C(NCc1cccc(C(F)(F)F)c1)c1csc(Nc2ccc3ncccc3c2)n1	-	-	-	-	.	.
CCOC(=O)c1ccc(NC(=O)C(C)N(c2ccc(C)c(C)c2)S(C)(=O)=O)cc1 (centres undefined)	-	-	-	5.1	-	-
COc1ccc(NC(=O)c2cc3cccc(OC)c3oc2=Nc2ccc(C(=O)O)cc2)c(OC)c1	-	-	-	-	.	.
COc1cc(C=O)ccc1Oc1ncccc1[N+](=O)[O-]	-	-	-	8.0	-	-
